Source: PubChem BioAssay (EPA / NIEHS)
Results filed as inconclusive are left out. The source made the active and inactive calls. Rule for the calls, unless noted: active = hit-call score of the fitted dose curve at least 0.9, where 1 is the maximum; inactive = score below 0.9.

Legend:
[1] = molecular target: Paired box protein Pax-6 (Homo sapiens) (UniProt P26367); assay: ATG_Pax6_CIS: Attagene CIS-FACTORIAL HepG2 Assay for human Paired Box 6 (PAX6) (AID 2282956); conditions: HepG2 CIS-FACTORIAL PAX6 reporter transcription, RNA readout; actives raise or lower the signal
In short: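 Values derive from bidirectional curve fitting of reporter mRNA signal relative to DMSO. HepG2 cells bearing transfected cis-regulated MRTUs were exposed for 24 h; transcripts were read by RT-PCR and capillary electrophoresis.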

[2] = ATG_PXRE_CIS: Attagene CIS-FACTORIAL HepG2 Assay for human Pregnane X Receptor Element (PXRE) (AID 2282957); conditions: HepG2 Attagene CIS-FACTORIAL PXRE reporter, mRNA; actives raise or lower the signal
In short: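 Read-out: fluorescence of reporter-specific RT-PCR products resolved by capillary electrophoresis, fitted bidirectionally relative to DMSO. Human HepG2 liver cells carried transfected cis-promoter reporter units and were exposed to chemicals for 24 h.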

[3] = ATG_RORE_CIS: Attagene CIS-FACTORIAL HepG2 Assay for human RAR-related Orphan Receptor Element (RORE) (AID 2282959); conditions: HepG2 Attagene cis-factorial RORE reporter, mRNA; actives raise or lower the signal
In short: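 Cells were HepG2 carrying transfected cis-regulated reporter constructs, dosed for 24 hours. Total RNA was reverse-transcribed and reporter cDNA amplified, fluorescently labeled and sized by capillary electrophoresis. Activity was fitted bidirectionally relative to DMSO.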

[4] = ATG_Sox_CIS: Attagene CIS-FACTORIAL HepG2 Assay for human SRY-box transcription factor (SOX) (AID 2282960); conditions: HepG2 Attagene cis-factorial SOX reporter, mRNA; actives raise or lower the signal
In short: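 Transient MRTU transfection of HepG2; 24 h compound incubation; TriZol RNA, oligo(dT) RT, PCR, 6-FAM primer extension, HpaI cut, CE. Bidirectional fit, DMSO = baseline.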

[5] = molecular target: Transcription factor Sp1 (Homo sapiens) (UniProt P08047); assay: ATG_Sp1_CIS: Attagene CIS-FACTORIAL HepG2 Assay for human Specificity Protein 1 (Sp1) (AID 2282961); conditions: HepG2 Sp1 cis-reporter transcription, actives raise or lower the signal
In short: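 Endogenous Sp1 activity was gauged in human liver HepG2 cells bearing transfected reporter units under a cis-regulating promoter. After 24 h dosing, reporter mRNA was quantified by RT-PCR with capillary electrophoresis, and activity fitted bidirectionally versus DMSO.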

[6] = molecular target: Signal transducer and activator of transcription 3 (Homo sapiens) (UniProt P40763); assay: ATG_STAT3_CIS: Attagene CIS-FACTORIAL HepG2 Assay for human Signal Transducer and Activator of Transcription 3 (STAT3) (AID 2282963); conditions: HepG2, Attagene cis-factorial STAT3 reporter transcription; actives raise or lower the signal
In short: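 Cis-factorial format: endogenous transcription factors in HepG2 drive transfected reporter units. After 24 h treatment, reporter RNA was reverse-transcribed, amplified, FAM-labelled and HpaI-digested before CE analysis; activity scored in both directions against DMSO.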

[7] = ATG_TA_CIS: Attagene CIS-FACTORIAL HepG2 Assay for human TA Basal Promoter (AID 2282964); conditions: HepG2 Attagene CIS-factorial TA basal promoter reporter; actives raise or lower the signal
In short: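 HepG2 cells transiently transfected with multiplexed cis-promoter reporter units, dosed 24 h. Reporter mRNA measured by RT-PCR, 6-FAM labelling, HpaI digestion and capillary electrophoresis; bidirectional fit versus DMSO baseline, serving as background control.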

[8] = ATG_TCF_b_cat_CIS: Attagene CIS-FACTORIAL HepG2 Assay for human T-Cell-Factor with beta-catenin (TCF/b-cat) (AID 2282965); conditions: HepG2 TCF/beta-catenin cis-reporter transcription, actives raise or lower the signal
In short: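 Endogenous TCF/LEF activity read as reporter transcript level via RT-PCR and capillary electrophoresis fluorescence in transfected HepG2, 24 h exposure; gain or loss of signal fitted against DMSO controls.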

[9] = ATG_TAL_CIS: Attagene CIS-FACTORIAL HepG2 Assay for human TAL Basal Promoter (AID 2282966); conditions: HepG2 Attagene cis-factorial TAL promoter reporter; actives raise or lower the signal;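 note: background control endpoint measuring basal TAL promoter reporter mRNA not a specific factor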
In short: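 HepG2, transient MRTU transfection, 24 h compound exposure; RNA → oligo(dT) RT → PCR → 6-FAM primer extension → HpaI digest → CE fluorescence. Bidirectional curve fit vs DMSO. Background-control readout.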

[10] = ATG_TGFb_CIS: Attagene CIS-FACTORIAL HepG2 Assay for human Transforming Growth Factor (TGF) (AID 2282967); conditions: HepG2 Attagene CIS TGFb reporter, mRNA transcription; actives raise or lower the signal
In short: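 HepG2 cells transiently transfected with cis-promoter-driven multiplexed reporter units; 24 h compound exposure. Reporter mRNA measured by RT-PCR, 6-FAM labeling, HpaI digestion and capillary electrophoresis; bidirectional fit versus DMSO baseline.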

[11] = ATG_VDRE_CIS: Attagene CIS-FACTORIAL HepG2 Assay for human Vitamin D Receptor Element (VDRE) (AID 2282968); conditions: HepG2 VDRE cis-reporter transcription, actives raise or lower the signal
In short: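 Measures endogenous factor activity through cis-element-driven reporter transcripts in transiently transfected HepG2. Cells are treated 24 h; reporter mRNA is quantified by RT-PCR and capillary electrophoresis; fitting is bidirectional.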

[12] = molecular target: Steroid hormone receptor ERR1 (Homo sapiens) (UniProt P11474); assay: ATG_ERRa_TRANS: Attagene TRANS-FACTORIAL HepG2 Assay for human Estrogen-Related Receptor alpha (ERRa) (AID 2282971; active = hit-call score of the fitted dose curve at least 0.9, where 1 is the maximum); conditions: HepG2 Attagene TRANS reporter, ERRa transactivation
In short: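 Transfected HepG2, 24 h dosing, ERRa-Gal4 chimera driving GAL4-UAS reporter. Readout: reporter mRNA via RT-PCR plus capillary electrophoresis (fluorescence). Positive direction vs DMSO control.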

[13] = molecular target: X-box-binding protein 1 (Homo sapiens) (UniProt P17861); assay: ATG_Xbp1_CIS: Attagene CIS-FACTORIAL HepG2 Assay for human X-box Binding Protein 1 (XBP1) (AID 2282972); conditions: HepG2 XBP1 cis-element reporter, Attagene multiplex; actives raise or lower the signal
In short: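 Human hepatoma HepG2, cis-element reporter system, 24 h treatment; mRNA quantified by RT-PCR/CE fluorescence; fit relative to DMSO.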

[14] = ATG_M_19_TRANS: Attagene TRANS-FACTORIAL HepG2 Assay for M19 Transcription Factor (Internal Marker) (AID 2282974; active = hit-call score of the fitted dose curve at least 0.9, where 1 is the maximum); conditions: HepG2 Attagene TRANS-FACTORIAL M19 internal marker reporter
In short: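 Cells: human HepG2, transiently transfected with multiplexed reporter transcription units. Exposure: 24 h. Detection: RT-PCR of reporter mRNA with capillary electrophoresis. Analysis: gain-of-signal vs DMSO.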

[15] = ATG_GAL4_TRANS: Attagene TRANS-FACTORIAL HepG2 Assay for GAL4 (Internal Marker) (AID 2282976; active = hit-call score of the fitted dose curve at least 0.9, where 1 is the maximum); conditions: HepG2 Attagene TRANS GAL4 internal marker reporter
In short: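 RT-PCR/capillary electrophoresis readout of reporter mRNA. HepG2, transient MRTU transfection (GAL4-UAS reporters), 24 h compound exposure. Background-control endpoint, positive direction vs DMSO baseline.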

[16] = molecular target: Estrogen-related receptor gamma (Homo sapiens) (UniProt P62508); assay: ATG_ERRg_TRANS: Attagene TRANS-FACTORIAL HepG2 Assay for human Estrogen-Related Receptor gamma (ERRg) (AID 2282977; active = hit-call score of the fitted dose curve at least 0.9, where 1 is the maximum;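 note: hits increase reporter signal over DMSO so potencies reflect activators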); conditions: HepG2 Attagene TRANS reporter, ERRg transactivation
In short: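 Exogenous NR-Gal4 chimera activity was assessed in HepG2 cells bearing transfected GAL4-UAS reporters. After 24 h dosing, total RNA underwent RT-PCR, fluorescent primer extension and HpaI digestion before capillary electrophoresis, with gain of signal scored against DMSO.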

[17] = molecular target: Estrogen receptor (Homo sapiens) (UniProt P03372); assay: ATG_ERa_TRANS: Attagene TRANS-FACTORIAL HepG2 Assay for human Estrogen Receptor alpha (ERa) (AID 2282970; active = hit-call score of the fitted dose curve at least 0.9, where 1 is the maximum); conditions: HepG2 Attagene TRANS ERa GAL4 reporter, mRNA
In short: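 Reporter mRNA induction after 24 hours, detected by fluorescent RT-PCR and capillary electrophoresis, gives the read-out. Cells are HepG2 transiently transfected with GAL4-UAS reporter transcription units responding to chimeric NR-Gal4. Activity is taken as gain of signal over DMSO baseline.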

[18] = molecular target: Glucocorticoid receptor (Homo sapiens) (UniProt P04150); assay: ATG_GR_TRANS: Attagene TRANS-FACTORIAL HepG2 Assay for human Glucocorticoid Receptor (GR) (AID 2282978; active = hit-call score of the fitted dose curve at least 0.9, where 1 is the maximum;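 note: activators score as hits since higher reporter transcript over DMSO is fitted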); conditions: HepG2 Attagene TRANS GR reporter, mRNA transcription
In short: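 In this trans-factorial format, exogenous NR-GAL4 chimeric proteins in transfected HepG2 cells regulate GAL4-UAS reporter transcription. After 24 h treatment, reporter mRNA induction relative to DMSO is read by RT-PCR and capillary electrophoresis.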

[19] = ATG_SREBP_CIS: Attagene CIS-FACTORIAL HepG2 Assay for human Sterol Regulatory Element Binding (SREBP) (AID 2282962); conditions: HepG2 Attagene cis-factorial SREBP reporter, mRNA; actives raise or lower the signal
In short: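 Values derive from bidirectional curve fitting with DMSO as baseline. The underlying measurement is reporter mRNA from cis-element-regulated units in transiently transfected HepG2, quantified by RT-PCR and capillary electrophoresis after 24 h exposure.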

Measured: AC50

Sequence of Estrogen-related receptor gamma (Homo sapiens) (P62508 whole entry, looked up, the tested form may be a part): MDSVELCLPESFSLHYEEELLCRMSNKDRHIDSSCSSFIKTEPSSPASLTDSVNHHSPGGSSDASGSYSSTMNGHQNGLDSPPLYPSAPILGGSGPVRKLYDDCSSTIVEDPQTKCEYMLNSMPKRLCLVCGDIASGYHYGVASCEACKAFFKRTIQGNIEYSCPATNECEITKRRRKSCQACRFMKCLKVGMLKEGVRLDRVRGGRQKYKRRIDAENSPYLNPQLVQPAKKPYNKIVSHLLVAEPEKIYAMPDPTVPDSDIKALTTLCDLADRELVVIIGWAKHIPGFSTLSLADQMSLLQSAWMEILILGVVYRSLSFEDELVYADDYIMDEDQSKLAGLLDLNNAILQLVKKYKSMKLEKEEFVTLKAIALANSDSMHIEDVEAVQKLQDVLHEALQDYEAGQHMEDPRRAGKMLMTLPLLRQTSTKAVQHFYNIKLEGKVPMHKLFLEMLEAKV
Sequence of Signal transducer and activator of transcription 3 (Homo sapiens) (P40763 whole entry, looked up): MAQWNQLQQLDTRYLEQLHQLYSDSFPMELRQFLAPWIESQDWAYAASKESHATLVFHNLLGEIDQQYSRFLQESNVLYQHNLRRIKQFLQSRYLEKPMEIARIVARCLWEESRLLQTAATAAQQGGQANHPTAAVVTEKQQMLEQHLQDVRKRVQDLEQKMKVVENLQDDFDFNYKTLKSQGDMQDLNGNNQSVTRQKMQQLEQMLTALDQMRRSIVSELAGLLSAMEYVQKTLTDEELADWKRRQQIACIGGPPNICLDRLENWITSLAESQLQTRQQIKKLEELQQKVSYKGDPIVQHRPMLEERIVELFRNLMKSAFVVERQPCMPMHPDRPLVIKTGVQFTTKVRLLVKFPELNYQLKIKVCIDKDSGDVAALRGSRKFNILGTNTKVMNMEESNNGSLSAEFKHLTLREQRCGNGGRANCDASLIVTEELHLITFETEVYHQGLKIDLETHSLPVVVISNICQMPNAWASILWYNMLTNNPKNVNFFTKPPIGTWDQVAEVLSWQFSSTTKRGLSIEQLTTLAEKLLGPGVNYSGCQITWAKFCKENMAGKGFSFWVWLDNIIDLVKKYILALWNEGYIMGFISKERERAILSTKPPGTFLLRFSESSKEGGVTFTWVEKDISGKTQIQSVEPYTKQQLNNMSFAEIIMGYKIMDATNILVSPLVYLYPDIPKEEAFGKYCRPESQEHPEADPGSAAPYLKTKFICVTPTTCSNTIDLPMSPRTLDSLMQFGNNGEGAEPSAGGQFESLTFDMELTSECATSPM
Sequence of Paired box protein Pax-6 (Homo sapiens) (P26367 whole entry, looked up): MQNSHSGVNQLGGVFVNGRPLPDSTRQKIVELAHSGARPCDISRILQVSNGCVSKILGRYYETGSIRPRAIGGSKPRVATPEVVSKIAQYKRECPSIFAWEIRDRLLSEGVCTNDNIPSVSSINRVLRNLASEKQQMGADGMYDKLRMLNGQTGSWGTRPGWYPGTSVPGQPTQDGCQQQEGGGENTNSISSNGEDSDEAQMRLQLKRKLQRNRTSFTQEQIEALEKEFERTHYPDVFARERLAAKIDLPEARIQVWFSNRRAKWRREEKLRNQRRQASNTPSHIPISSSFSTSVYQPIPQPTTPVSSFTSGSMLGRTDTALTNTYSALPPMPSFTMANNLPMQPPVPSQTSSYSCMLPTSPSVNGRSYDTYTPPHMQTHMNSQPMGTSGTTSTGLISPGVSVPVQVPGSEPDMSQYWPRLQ
Sequence of Estrogen receptor (Homo sapiens) (P03372 whole entry, looked up, the tested form may be a part): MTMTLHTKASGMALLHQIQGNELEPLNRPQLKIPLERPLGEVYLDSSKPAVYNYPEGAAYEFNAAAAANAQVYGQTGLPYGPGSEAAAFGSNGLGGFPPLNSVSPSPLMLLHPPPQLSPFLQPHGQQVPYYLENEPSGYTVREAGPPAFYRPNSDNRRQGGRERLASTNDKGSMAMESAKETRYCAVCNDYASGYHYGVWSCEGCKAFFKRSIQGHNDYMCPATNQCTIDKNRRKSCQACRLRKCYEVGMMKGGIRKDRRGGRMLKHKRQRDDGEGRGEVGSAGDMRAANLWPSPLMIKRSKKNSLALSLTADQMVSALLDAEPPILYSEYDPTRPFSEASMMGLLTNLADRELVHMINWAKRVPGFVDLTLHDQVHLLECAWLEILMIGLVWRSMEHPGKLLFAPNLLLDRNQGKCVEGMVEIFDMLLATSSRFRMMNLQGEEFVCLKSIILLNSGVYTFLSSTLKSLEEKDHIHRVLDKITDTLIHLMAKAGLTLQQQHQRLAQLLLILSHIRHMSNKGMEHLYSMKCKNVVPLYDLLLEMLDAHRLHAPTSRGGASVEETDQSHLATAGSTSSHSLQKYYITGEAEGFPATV
Sequence of X-box-binding protein 1 (Homo sapiens) (P17861 whole entry, looked up): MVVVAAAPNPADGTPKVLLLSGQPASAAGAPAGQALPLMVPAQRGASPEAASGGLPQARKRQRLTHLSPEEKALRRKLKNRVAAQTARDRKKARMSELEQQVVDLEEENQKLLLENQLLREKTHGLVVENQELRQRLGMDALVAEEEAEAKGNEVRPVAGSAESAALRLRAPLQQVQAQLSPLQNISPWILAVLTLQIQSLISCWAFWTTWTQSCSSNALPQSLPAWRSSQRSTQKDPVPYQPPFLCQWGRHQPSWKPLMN
Sequence of Glucocorticoid receptor (Homo sapiens) (P04150 whole entry, looked up, the tested form may be a part): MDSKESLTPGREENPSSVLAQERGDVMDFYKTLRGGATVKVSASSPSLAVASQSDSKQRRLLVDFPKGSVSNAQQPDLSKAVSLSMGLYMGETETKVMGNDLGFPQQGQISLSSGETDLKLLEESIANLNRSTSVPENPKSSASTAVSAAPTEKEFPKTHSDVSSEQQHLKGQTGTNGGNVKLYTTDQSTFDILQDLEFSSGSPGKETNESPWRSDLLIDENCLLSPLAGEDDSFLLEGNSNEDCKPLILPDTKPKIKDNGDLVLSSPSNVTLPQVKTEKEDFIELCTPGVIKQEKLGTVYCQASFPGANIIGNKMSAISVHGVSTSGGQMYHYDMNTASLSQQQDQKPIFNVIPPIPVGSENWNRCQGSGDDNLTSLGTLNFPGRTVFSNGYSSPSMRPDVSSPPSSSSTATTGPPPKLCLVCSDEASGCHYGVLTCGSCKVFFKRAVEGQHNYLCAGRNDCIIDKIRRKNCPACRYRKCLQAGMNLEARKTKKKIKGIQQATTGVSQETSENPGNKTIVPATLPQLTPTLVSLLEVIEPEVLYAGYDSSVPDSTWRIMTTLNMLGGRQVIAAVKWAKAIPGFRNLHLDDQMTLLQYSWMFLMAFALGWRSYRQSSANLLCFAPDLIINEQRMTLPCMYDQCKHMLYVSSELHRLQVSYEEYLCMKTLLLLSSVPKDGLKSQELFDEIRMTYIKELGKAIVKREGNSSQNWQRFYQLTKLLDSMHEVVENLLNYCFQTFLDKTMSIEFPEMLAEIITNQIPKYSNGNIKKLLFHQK
Sequence of Transcription factor Sp1 (Homo sapiens) (P08047 whole entry, looked up): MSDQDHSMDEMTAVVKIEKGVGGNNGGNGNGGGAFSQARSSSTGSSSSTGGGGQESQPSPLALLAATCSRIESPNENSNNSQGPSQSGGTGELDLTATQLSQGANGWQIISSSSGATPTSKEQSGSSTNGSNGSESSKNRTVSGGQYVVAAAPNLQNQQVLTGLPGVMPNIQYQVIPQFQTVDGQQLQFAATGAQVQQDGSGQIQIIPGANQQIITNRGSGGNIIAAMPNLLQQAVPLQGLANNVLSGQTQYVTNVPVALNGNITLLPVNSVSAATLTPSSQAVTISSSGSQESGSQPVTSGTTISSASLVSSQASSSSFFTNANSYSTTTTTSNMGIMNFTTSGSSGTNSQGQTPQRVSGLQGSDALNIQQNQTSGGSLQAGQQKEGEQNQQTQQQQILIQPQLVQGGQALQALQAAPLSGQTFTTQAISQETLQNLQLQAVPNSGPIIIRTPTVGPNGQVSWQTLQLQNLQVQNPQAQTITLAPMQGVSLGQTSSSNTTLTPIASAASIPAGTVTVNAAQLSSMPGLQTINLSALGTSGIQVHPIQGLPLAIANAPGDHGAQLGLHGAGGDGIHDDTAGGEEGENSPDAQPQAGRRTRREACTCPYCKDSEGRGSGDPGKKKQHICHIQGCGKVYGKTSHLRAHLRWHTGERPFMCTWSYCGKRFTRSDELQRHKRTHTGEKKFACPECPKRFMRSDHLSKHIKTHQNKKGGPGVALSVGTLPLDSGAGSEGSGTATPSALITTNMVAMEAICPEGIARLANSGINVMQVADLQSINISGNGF
Sequence of Steroid hormone receptor ERR1 (Homo sapiens) (P11474 whole entry, looked up, the tested form may be a part): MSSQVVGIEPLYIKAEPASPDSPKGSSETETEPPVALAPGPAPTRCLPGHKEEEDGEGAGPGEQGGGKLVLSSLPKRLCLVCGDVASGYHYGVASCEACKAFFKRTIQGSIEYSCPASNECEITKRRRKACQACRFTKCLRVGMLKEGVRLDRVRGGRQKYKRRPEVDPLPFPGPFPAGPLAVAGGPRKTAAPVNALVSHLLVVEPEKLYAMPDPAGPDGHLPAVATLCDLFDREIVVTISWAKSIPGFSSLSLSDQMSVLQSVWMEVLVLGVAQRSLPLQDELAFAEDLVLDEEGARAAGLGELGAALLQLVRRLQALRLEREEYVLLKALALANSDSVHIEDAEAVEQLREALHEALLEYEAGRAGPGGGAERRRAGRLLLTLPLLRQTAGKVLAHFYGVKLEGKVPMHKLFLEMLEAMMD

CN[C@H]1CC[C@@H](c2ccc(Cl)c(Cl)c2)c2ccc(S(N)(=O)=O)cc21
not listed: [17] | [18] | [19]
inactive: all other assays above

O=[N+]([O-])C(CO)(CO)CO
active: [2] 48.1 µM
not listed: [16] | [17] | [18] | [19]
inactive: all other assays above

CN1CCN(Cc2cc(-c3ccc4[nH]c(=O)oc4c3)co2)[C@@H](c2ccc(F)cc2)C1
active: [1] 47.4 µM | [2] 8.51 µM | [7] 33 µM | [8] 25.7 µM | [11] 27.4 µM
not listed: [3] | [12] | [15] | [16] | [19]
inactive: all other assays above

CCOc1ccc2c(c1)C(C)=CC(C)(C)N2
active: [1] 100 µM | [2] 1.91 µM | [3] 100 µM | [5] 78.9 µM | [7] 100 µM | [8] 58.1 µM | [10] 151 µM | [11] 38.2 µM | [17] 40.7 µM | [13] 155 µM
inactive: [4] | [6] | [9] | [14] | [16]

Cc1ccc(N(C)C)cc1
active: [2] 27.4 µM
not listed: [3] | [12] | [14] | [15] | [16]
inactive: all other assays above

OC[C@@H](O)[C@@H](O)[C@H](O)[C@H](O)CO
not listed: [12] | [17] | [18] | [19]
inactive: all other assays above

CCCCCCOCCO
not listed: [3] | [12] | [16] | [19]
inactive: all other assays above

O=c1[nH]cc(F)c(=O)[nH]1
active: [17] 26.1 µM
not listed: [12] | [15] | [16] | [19]
inactive: all other assays above

Cc1ccc(Cl)cc1
not listed: [12] | [15] | [16] | [18] | [19]
inactive: all other assays above

CC(=O)Oc1ccccc1C(=O)O
active: [2] 26.9 µM | [8] 162 µM | [11] 82.9 µM
not listed: [12] | [14] | [15] | [16] | [19]
inactive: all other assays above

COc1cc(S(=O)(=O)O)c(C)cc1N=Nc1c(O)ccc2cc(S(=O)(=O)O)ccc12
not listed: [14] | [16] | [17] | [19]
inactive: all other assays above

CCCCCCC(=O)OCC
active: [2] 30.1 µM | [17] 17.6 µM
not listed: [12] | [15] | [18] | [19]
inactive: all other assays above
